Over roughly 16,000 sequences, “rpm ratio (pull-down/input)” has its median near 0.94; the highest 2% begin near 1.7. This excerpt belongs to a sample that is enriched for the highest values.

The test has as its target T1, MBP-FoxP1dN (Mus musculus, UniProt P58462 326-579).
T1 sequence: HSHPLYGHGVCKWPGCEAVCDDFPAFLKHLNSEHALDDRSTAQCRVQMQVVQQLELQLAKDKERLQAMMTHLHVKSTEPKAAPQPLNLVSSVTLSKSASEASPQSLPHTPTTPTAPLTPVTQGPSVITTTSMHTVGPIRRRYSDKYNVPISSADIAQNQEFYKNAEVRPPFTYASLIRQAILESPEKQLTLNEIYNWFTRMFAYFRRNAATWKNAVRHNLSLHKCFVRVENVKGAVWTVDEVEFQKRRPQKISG
The test can be described thus: PD-seq (MBP pull-down with sequencing); 20 mM Tris-HCl pH 7.5, 100 mM NaCl, 1.5 mM MgCl2, 0.4 uM protein, 0.1 uM dsDNA library, 30 min, room temperature, amylose pull-down; high values mean tight binding. To be noted: protein: recombinant; tags: His6-MBP; chain copies: 2; dsDNA, one strand shown. Put shortly:
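Binding is given as reads-per-million enrichment, pull-down over input, with replicates pooled. The bait was an N-terminus-lacking mouse FoxP3 or FoxP1 fragment with a His6-MBP tag, expressed in E. coli and used at 0.4 µM with 0.1 µM Klenow-filled degenerate double-stranded DNA library for 30 min at room temperature in Tris pH 7.5 buffer with NaCl and MgCl2. Amylose resin pull-down with three washes was followed by proteinase K release, PCR barcoding and Illumina sequencing.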
“GATGATTGTTCTCCCAGCTGATGAATTGTCTTATTCGAGTAAACAAATTTTCCTAATCTTTCTGTTCAAGCGCCATCTAC”: the binding signal is 1.18 RPM ratio (pull-down/input). As for “GATGATTGTTCTCCCAGCTGATGAATTTTTTAGGTCGAGTAAACAAATTTTCCTAATCTTTCTGTTCAAGCGCCATCTAC”, the figure is 0.925 RPM ratio (pull-down/input); as for “GATGATTGTTCTCCCAGCTGATGAATTCGGAGCATCGAGTAAACAAATTTTCCTAATCTTTCTGTTCAAGCGCCATCTAC”, 1 RPM ratio (pull-down/input); as for “GATGATTGTTCTCCCAGCTGATGAATTCCCCGGATCGAGTAAACAAATTTTCCTAATCTTTCTGTTCAAGCGCCATCTAC”, 0.788 RPM ratio (pull-down/input). As for “GATGATTGTTCTCCCAGCTGATGAATTATGCGATTCGAGTAAACAAATTTTCCTAATCTTTCTGTTCAAGCGCCATCTAC”, the figure is 1.06 RPM ratio (pull-down/input); as for “GATGATTGTTCTCCCAGCTGATGAATTCTCATGTTCGAGTAAACAAATTTTCCTAATCTTTCTGTTCAAGCGCCATCTAC”, 0.861 RPM ratio (pull-down/input). As for “GATGATTGTTCTCCCAGCTGATGAATTATACAGTTCGAGTAAACAAATTTTCCTAATCTTTCTGTTCAAGCGCCATCTAC”, the figure is 1.18 RPM ratio (pull-down/input); as for “GATGATTGTTCTCCCAGCTGATGAATTTTATCTGTCGAGTAAACAAATTTTCCTAATCTTTCTGTTCAAGCGCCATCTAC”, 0.918 RPM ratio (pull-down/input). “GATGATTGTTCTCCCAGCTGATGAATTTTGATTGTCGAGTAAACAAATTTTCCTAATCTTTCTGTTCAAGCGCCATCTAC”: the binding signal was 1.67 RPM ratio (pull-down/input). Consider “GATGATTGTTCTCCCAGCTGATGAATTTACCTCCTCGAGTAAACAAATTTTCCTAATCTTTCTGTTCAAGCGCCATCTAC”, for which the binding signal is 1.07 RPM ratio (pull-down/input). The value for “GATGATTGTTCTCCCAGCTGATGAATTGATGTTGTCGAGTAAACAAATTTTCCTAATCTTTCTGTTCAAGCGCCATCTAC” was 2.52 RPM ratio (pull-down/input); that for “GATGATTGTTCTCCCAGCTGATGAATTGCTTAGGTCGAGTAAACAAATTTTCCTAATCTTTCTGTTCAAGCGCCATCTAC” was 1.02 RPM ratio (pull-down/input); that for “GATGATTGTTCTCCCAGCTGATGAATTAGACGGGTCGAGTAAACAAATTTTCCTAATCTTTCTGTTCAAGCGCCATCTAC” was 0.832 RPM ratio (pull-down/input).

In the case of “GATGATTGTTCTCCCAGCTGATGAATTGTCGTATTCGAGTAAACAAATTTTCCTAATCTTTCTGTTCAAGCGCCATCTAC”, the binding signal is 1.14 RPM ratio (pull-down/input). For the sequence “GATGATTGTTCTCCCAGCTGATGAATTATCAACATCGAGTAAACAAATTTTCCTAATCTTTCTGTTCAAGCGCCATCTAC”, the binding signal was 2.09 RPM ratio (pull-down/input).

As to “GATGATTGTTCTCCCAGCTGATGAATTCACGACCTCGAGTAAACAAATTTTCCTAATCTTTCTGTTCAAGCGCCATCTAC”, the binding signal was 0.767 RPM ratio (pull-down/input). The value for “GATGATTGTTCTCCCAGCTGATGAATTGTTTTAGTCGAGTAAACAAATTTTCCTAATCTTTCTGTTCAAGCGCCATCTAC” was 1.44 RPM ratio (pull-down/input).

Take “GATGATTGTTCTCCCAGCTGATGAATTACACACATCGAGTAAACAAATTTTCCTAATCTTTCTGTTCAAGCGCCATCTAC”: the binding signal is 1.48 RPM ratio (pull-down/input). The value for “GATGATTGTTCTCCCAGCTGATGAATTAAAAAGTTCGAGTAAACAAATTTTCCTAATCTTTCTGTTCAAGCGCCATCTAC” was 0.935 RPM ratio (pull-down/input); that for “GATGATTGTTCTCCCAGCTGATGAATTCTGTTGTTCGAGTAAACAAATTTTCCTAATCTTTCTGTTCAAGCGCCATCTAC” was 2.6 RPM ratio (pull-down/input). As for “GATGATTGTTCTCCCAGCTGATGAATTCCACAGTTCGAGTAAACAAATTTTCCTAATCTTTCTGTTCAAGCGCCATCTAC”, the figure is 0.831 RPM ratio (pull-down/input).

Take “GATGATTGTTCTCCCAGCTGATGAATTGAAAAAATCGAGTAAACAAATTTTCCTAATCTTTCTGTTCAAGCGCCATCTAC”: the binding signal is 1.03 RPM ratio (pull-down/input). The value for “GATGATTGTTCTCCCAGCTGATGAATTTACGTCGTCGAGTAAACAAATTTTCCTAATCTTTCTGTTCAAGCGCCATCTAC” was 1.25 RPM ratio (pull-down/input); that for “GATGATTGTTCTCCCAGCTGATGAATTGCGCCCCTCGAGTAAACAAATTTTCCTAATCTTTCTGTTCAAGCGCCATCTAC” was 0.966 RPM ratio (pull-down/input); that for “GATGATTGTTCTCCCAGCTGATGAATTCGTCAGTTCGAGTAAACAAATTTTCCTAATCTTTCTGTTCAAGCGCCATCTAC” was 0.905 RPM ratio (pull-down/input). As for “GATGATTGTTCTCCCAGCTGATGAATTACATTTATCGAGTAAACAAATTTTCCTAATCTTTCTGTTCAAGCGCCATCTAC”, the figure is 1.52 RPM ratio (pull-down/input). As to “GATGATTGTTCTCCCAGCTGATGAATTATGTTTTTCGAGTAAACAAATTTTCCTAATCTTTCTGTTCAAGCGCCATCTAC”, the binding signal was 2.19 RPM ratio (pull-down/input). As for “GATGATTGTTCTCCCAGCTGATGAATTAGAAGCTTCGAGTAAACAAATTTTCCTAATCTTTCTGTTCAAGCGCCATCTAC”, the figure is 0.996 RPM ratio (pull-down/input); as for “GATGATTGTTCTCCCAGCTGATGAATTAGGCGCGTCGAGTAAACAAATTTTCCTAATCTTTCTGTTCAAGCGCCATCTAC”, 1.03 RPM ratio (pull-down/input). The value for “GATGATTGTTCTCCCAGCTGATGAATTGACTAGTTCGAGTAAACAAATTTTCCTAATCTTTCTGTTCAAGCGCCATCTAC” was 1.08 RPM ratio (pull-down/input); that for “GATGATTGTTCTCCCAGCTGATGAATTTGGCAGCTCGAGTAAACAAATTTTCCTAATCTTTCTGTTCAAGCGCCATCTAC” was 0.875 RPM ratio (pull-down/input). As for “GATGATTGTTCTCCCAGCTGATGAATTTCTGTATTCGAGTAAACAAATTTTCCTAATCTTTCTGTTCAAGCGCCATCTAC”, the figure is 1.3 RPM ratio (pull-down/input); as for “GATGATTGTTCTCCCAGCTGATGAATTTGTTTGATCGAGTAAACAAATTTTCCTAATCTTTCTGTTCAAGCGCCATCTAC”, 1.47 RPM ratio (pull-down/input); as for “GATGATTGTTCTCCCAGCTGATGAATTTTATATATCGAGTAAACAAATTTTCCTAATCTTTCTGTTCAAGCGCCATCTAC”, 1.11 RPM ratio (pull-down/input).

For the sequence “GATGATTGTTCTCCCAGCTGATGAATTGTATTTGTCGAGTAAACAAATTTTCCTAATCTTTCTGTTCAAGCGCCATCTAC”, the binding signal is 2.5 RPM ratio (pull-down/input).

Source of the values: publication PMC12820563, “FoxP3 forms a head-to-head dimer in vivo and stabilizes its multimerization on adjacent microsatellites”.
